# Screening results: PubChem, National Center for Advancing Translational Sciences (NCATS)
# GCN5L2 inh = GCN5L2 (KAT2A) acetyltransferase inhibition; GCN5L2 HAT assay, ThioGlo1 CoA-SH fluorescence; Potency, µM (top dose mostly 58.9 µM), actives largely listed as inhibitors; 390,000 compounds, 0.21% hits
#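 GCN5L2 (20 nM) in 50mM HEPES pH 7.5, 0.1mM EDTA, 0.01% Tween-20 preincubated 15 min with compounds at room temperature. Reaction started with H3(1-25) 75uM, acetyl-CoA 70uM, ThioGlo1 50uM; CoA-thiol fluorescence (Ex340/Em540) read at 0 and 20 min.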
# ALOX12 inh = inhibitors of human 12S-lipoxygenase ALOX12; purified 12hLO, xylenol orange hydroperoxide absorbance; Potency, µM (doses to about 108 µM), hits mostly inhibitors; 580,000 compounds, 1.1% hits
#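 Purified human 12hLO at 150 nM in 25 mM Hepes, 0.01% Triton X-100, pH 7.0, preincubated 15 min at room temperature with compound. Reaction started with 40 uM arachidonic acid, 30 min at room temperature. Hydroperoxide measured by Fe-xylenol orange, 573/405 nm absorbance ratio.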
# PLK1 PBD inh = PLK1 (human) polo-box domain binding inhibition | AID 720504 | P53350 | Potency, µM, actives largely listed as inhibitors | 360,000 compounds, 2.8% hits | Plk1 PBD binding of FITC phosphopeptide, fluorescence polarization; further: series mostly up to about 57 µM; nearly all actives have a fitted effect of over 65% in size
# VDR inhibitor = inhibitors of human vitamin D receptor; P11473; VDR-SRC2-3 peptide fluorescence polarization, 2 h; Potency, µM, usual class: inhibitors; 400,000 compounds, 0.93% hits; AID 504847
#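 Inhibition of the VDR/SRC2-3 peptide interaction is quantified by fluorescence polarization. Compounds (23 nl, pintool) incubate with the reagents for 2 hours at ambient room temperature.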
# Hits are given with their value; i = inactive; ? = inconclusive; nt = no result given; [ ] = dose if it differs, or a comment. A selection: hits, their analogues and other compounds. The true share with any hit is near 3%. The call rests on the fitted dose curve; in most records, active means well fitted curve in the direction sought with a large enough effect; inconclusive means small, poorly fitted or top-dose-only effect, or another doubt; inactive means no such curve, though single readings can be large; an effect the other way counts as inactive or inconclusive.
SMILES,GCN5L2 inh,ALOX12 inh,PLK1 PBD inh,VDR inhibitor
N#Cc1ccc(NC(=O)CNc2cc(S(=O)(=O)N3CCCCC3)ccc2N2CCCCC2)cc1,nt,16µM,nt,nt
O=C1NC(=O)/C(=C\c2ccc(OCc3cnc(Cl)s3)cc2)S1,i,i,i,i
COc1ccccc1N(C)S(=O)(=O)c1ccc(C(=O)N(C)Cc2cccc(OC)c2OC)cc1,nt,i,i,nt
Oc1ccc(/C=C\c2cc(O)cc(O)c2)cc1,i,i,nt,i
Cc1ccc(CNS(=O)(=O)c2ccc(CCC(=O)O)cc2)cc1,nt,i,nt,nt
O=Cc1[nH]c2ccccc2c1Cl,nt,i,nt,nt
Cn1ccnc1SCc1cccc([N+](=O)[O-])c1,i,?,i,i
Cc1cc(C)cc(NC(=O)CSc2nc3ccccc3nc2N2CCCC2)c1,?,i,i,i
Cc1cc(C)cc(OCC(=O)Nc2sc3c(c2C(=O)N2CCOCC2)CCCC3)c1,nt,i,nt,nt
CCN(CCO)c1ccc(Nc2cc(-c3ccc(-c4ccccc4)cc3)ncn2)cc1,nt,11µM,i,nt
CCOC(=O)c1nc2ccccc2c(=O)[nH]1,i,i,i,i
O=C(NNS(=O)(=O)c1ccccc1Cl)C1COc2ccccc2O1 (stereo unspecified),i,i,18.9µM,i
COc1ccc(N(CC(=O)NCc2ccc(Cl)cc2)S(=O)(=O)c2c(C)nn(C)c2C)cc1,i,40µM,i,i
c1ccc(SCCc2ccncc2)cc1,i,i,21µM,i
Cc1ccc(Cl)cc1NC(=O)Cn1cnc2c1c(=O)n(C)c(=O)n2C,nt,i,nt,nt
Cn1c(=O)c2c(nc(SCCCCC#N)n2Cc2ccccc2Cl)n(C)c1=O,nt,i,nt,nt
COc1cc2ccc(=O)oc2c(O[C@@H]2O[C@H](CO)[C@@H](O)[C@H](O)[C@H]2O)c1O,22µM,i,i,i
O=S(=O)(CS(=O)(=O)Oc1ccccc1)Oc1ccccc1,nt,?,21µM,i
COc1cc(/C=N/NC(N)=S)ccc1OCc1ccc(C)cc1,i,44.7µM,i,i
CC(C)CNc1nc(C(=O)Nc2ccc(Cn3cncn3)cc2)cs1,nt,i,nt,nt
Cc1cc(O)c(C(=O)/C=C/c2ccccc2Br)c(=O)o1,?,?,i,?
O=C(NNc1ccccc1[N+](=O)[O-])Nc1ccc(Cl)c(Cl)c1,i,?,i,i
CN(C)c1ccc(C(=O)Nc2cnc3ccccc3c2)cc1,nt,40µM,nt,nt
OC1NC(=S)N(c2ccccc2)C1O (stereo unspecified),i,i,i,i
O=C(COc1ccc(F)cc1)Nc1ccc2oc(-c3ccccc3F)nc2c1,nt,i,nt,nt
SMILES,GCN5L2 inh,ALOX12 inh,PLK1 PBD inh,VDR inhibitor
O=C(CN1C(=O)c2cccc3cccc1c23)NCc1ccc2c(c1)OCO2,i,i,i,i
CCCCNC(=O)c1ccc2c(c1)n(Cc1ccc(F)cc1)c(=O)c1ccnn12,nt,i,nt,nt
O=C(Cn1c(=O)c(CCC(=O)NC2CC2)nc2ccccc21)Nc1cccc(C(F)(F)F)c1,nt,i,nt,nt
CC(C)C(C)NC(=O)c1ccccc1Br (stereo unspecified),nt,i,nt,nt
Cc1c(/C=C/C(=O)c2cccs2)cnn1C,i,i,3.36µM,?
COc1ccc(OC)c(CCNC(=O)C(C)n2nc(C)c3c(C)n(-c4ccccc4)nc3c2=O)c1 (stereo unspecified),i,i,26.7µM,i
CN1C(=O)CCC2(CNC(=O)CCc3nc(-c4ccccc4)no3)CCC=C12 (stereo unspecified),nt,i,nt,nt
CN(C)c1ccc(/C=N/NC(=O)c2ccccn2)cc1,i,i,i,i
CCCCc1nc2cc(C(=O)N3CCCCC3CCNC(C)=O)ccc2o1 (stereo unspecified),i,i,24µM,?
Oc1ccc(/C=N/n2cc(-c3ccccc3)[nH]c2=S)cc1,i,16µM,i,i
CCOC(=O)c1cnc2c(OC)cccc2c1N1CCN(c2ccc(OC)cc2)CC1,i,i,24µM,i
Cc1nc(C(F)(F)F)ccc1C(=O)N1CCC1(C)C(=O)NS(=O)(=O)c1cccc(Cl)c1 (stereo unspecified),nt,?,i,nt
CCOc1cc(N2CCOCC2)c(OCC)cc1NC(=O)Cc1ccccc1OC,28µM,i,i,i
CCCc1nnc2n1N=C(c1ccc([N+](=O)[O-])cc1)CS2,i,?,i,i
CCCn1cc(C(=O)n2nc(C)cc2C)c(S(=O)(=O)N2CCN(c3ccc(Cl)cc3)CC2)n1,nt,i,nt,nt
COC(=O)C1=C(C)N(Cc2ccccc2)C(=O)/C1=C\c1ccco1,i,i,i,?
O=S(c1cc(Cl)cc(Cl)c1O)c1cc(Cl)cc(Cl)c1O,?,28.2µM,?,39.8µM
Cc1ccccc1CN(C)C(=O)CN1CCCC1c1ccc2c(c1)OCCCO2 (stereo unspecified),nt,i,nt,nt
O=C(/C=C/c1ccccn1)c1cc(Br)ccc1O,i,?,11µM,?
Cc1ccc(NC(=O)c2c(NC(=O)c3ccc(F)cc3)sc3c2CCCC3)cc1C,i,i,nt,79µM
O=C1NC[C@@H](CCCCN2C[C@H](Cc3ccc(O)cc3)N(CC3CCCCC3)C(=O)C2=O)N(Cc2ccccc2)C1=O,nt,i,i,nt
Cc1ccc(C(=O)NC(=S)Nc2ccc(S(=O)(=O)N(C)c3ccccc3)cc2)cc1,i,32µM,i,i
O=C1COc2ccc(-c3cc(-c4ccccc4)c4c(n3)-c3ccccc3OC4)cc2N1,i,i,nt,i
CN(c1ccccc1)S(=O)(=O)c1ccc(NC(=S)NC(=O)c2ccccc2)cc1,i,14µM,i,i
Cc1ccccc1NC(=S)c1ccc2ccccc2n1,i,i,2.7µM,i
SMILES,GCN5L2 inh,ALOX12 inh,PLK1 PBD inh,VDR inhibitor
S=C(Nc1cccc(Cl)c1Cl)Nn1cnnc1,i,?,16.8µM,79.4µM
CCn1c(CC2C(=O)N(C(C)C)c3ccccc32)nc2ccccc2c1=O (stereo unspecified),nt,i,nt,nt
Cc1ccc(N(C(=O)CNC(=O)c2ccccc2)C2(C(=O)NC3CCCC3)CCCCC2)cc1,nt,i,nt,nt
C=CCNC(=S)Nc1ccc(Cl)c(Cl)c1,nt,i,nt,nt
COCCn1c(C)cc(C(=O)C(=O)Nc2nnc(CSCc3cccc(C)c3)s2)c1C,nt,i,nt,nt
CC(C)C(=N)N,nt,i,nt,nt
CCn1c(-c2cc3c(C(F)(F)F)nn(C)c3s2)n[nH]c1=S,i,10µM,i,i
COc1ccc(C2CC23N=C(c2ccccc2)OC3=O)cc1 (stereo unspecified),i,i,17µM,?
CCOC(=O)C1=C(C)N=c2sc(=Cc3cc(Cl)c(OCC(=O)O)c(OC)c3)c(=O)n2C1c1ccccc1Cl (stereo unspecified),nt,?,27µM,nt
CCC(C(=O)NCc1ccc(C)cc1)c1ccccc1 (stereo unspecified),i,25µM,i,i
CCN1c2cc(C)ccc2-n2cccc2C12CCN(C(=O)Nc1cc(OC)ccc1OC)CC2,nt,i,nt,nt
Cc1nc(N(C)C)c2sc(=S)n(C)c2n1,i,i,i,i
O=S(=O)(c1ccccc1)N1CCN(S(=O)(=O)N2CCCCCC2)CC1,i,i,i,i
Cc1ccc(/C=C2\SC(=S)N(CC3CCCO3)C2=O)o1 (stereo unspecified),i,6.31µM,23.8µM,i
